Among all 370,000 compounds or so, about 1,100 (0.3%) were called active. Entries that show only a call come without a potency. Not shown: some 1% with an inconclusive outcome. Calls come from the whole dose curve; as a rule, active = well fitted activation curve with a large enough effect; inconclusive = small, poorly fitted or top-dose-only effect; inactive = flat fitted curve, though single readings scatter. For the sample, actives were picked, then their nearest neighbours and some compounds at random.
Target: Relaxin receptor 1 (Homo sapiens) (UniProt Q9HBX9)
Experiment: qHTS Assay for Agonists of the Relaxin Receptor RXFP1; note: nearly all actives have a fitted effect of over 60% in size
Settings: HEK293T-RXFP1 cAMP TR-FRET, 30 min; series mostly up to 57.5 µM
Excerpt: NIH Chemical Genomics Center [NCGC] NIH Molecular Libraries Probe Production Centers Network [MLPCN] MLPCN Grant: R03 MH085705-01A1 Assay Submitter (PI): Alexander Agoulnik NCGC Assay Overview: The relaxin hormone is involved in the variety of biological functions in normal tissues and diseases. The role of relaxin is well-established in female reproduction and parturition, mammary gland and endometrial development, maintenance of myometrial quiescence during pregnancy. Relaxin signaling through its G protein-coupled receptor (GPCR) RXFP1 results in ECM remodeling through regulation of collagen deposition, cell invasiveness, proliferation and overall tissue homeostasis. […] Recombinant human relaxin (rhRlx) is currently being tested in clinical trials as a protective agent in congestive heart failure, in treating severe preeclampsia, and as an anti-fibrotic agent in systemic sclerosis. Upon relaxin binding RXFP1 activation leads to the activation of adenylate cyclase (AC) via Gs. cAMP will activate PKA, which phosphorylates many signaling proteins. Thus, detection of cAMP increase is an easy and reliable indication of relaxin receptor activation. To screen for agonists of the relaxin receptor, a HEK293T cell line stably transfected with RXFP1 was used. RXFP1 activation was assayed by changes in cAMP levels as detected with a time-resolved fluorescence energy transfer (TR-FRET) cAMP detection kit.
NCGC Assay Protocol Summary: This is a cell-based assay for cAMP second messenger response to screen for agonists of the RXFP1 receptor. The assay was conducted in the presence of a PDE4 inhibitor (Ro 20174). The cells were lysed and the cAMP levels were measured with a TR-FRET cAMP kit. Presence of cAMP in the cell lysate disrupts binding between the cryptate-labeled anti-cAMP and d2-labeled cAMP pair, leading to a decrease in the TR-FRET signal. Data were normalized to the controls for basal activity (buffer only) and 100% activity (29 nM porcine relaxin). The EC50 values were determined from concentration-response data modeled with the standard Hill equation 1536-well assay protocol for the HEK293 RXFP1 cAMP assay: (1) Add 3 ul HEK293 RXFP1 cell culture. 2000 cells/well in DMEM/F12, 10% FBS, 1x Pen/Strep (dispensed offline with MultiDrop Combi). (2) Incubate 16-24 hr at 37C, 5% CO2. (3) Add 1 ul 400uM Ro20174 in DPBS, 0.05% BSA, 0.005% Tween 20. (3) Add 23 nl compounds in DMSO solution. Final concentration was 0.5 - 58 uM. (4) Incubate 30 min at 37C, 5% CO2. (5) Add 1 ul cAMP-d2 in lysis buffer (HTRF cAMP HiRange kit, CisBio). (6) Add 1 ul anti-cAMP antibody-cryptate in lysis buffer (HTRF cAMP HiRange kit, CisBio). (7) Incubate 30 min at room temperature. (6) Detect the assay plate in a ViewLux plate reader (PerkinElmer) with Ex=320 nm, Em1=615 nm and Em2=665 nm. Keywords: relaxin, RXFP1, RXFP2, G-protein coupled receptor, cAMP, agonist, high throughput screening, MLSMR, MLSCN, NIH Roadmap, qHTS and NCGC
Potency is the fitted concentration of half-maximal effect.

Relaxin receptor 1 (Homo sapiens), sequence (Q9HBX9 whole entry, looked up): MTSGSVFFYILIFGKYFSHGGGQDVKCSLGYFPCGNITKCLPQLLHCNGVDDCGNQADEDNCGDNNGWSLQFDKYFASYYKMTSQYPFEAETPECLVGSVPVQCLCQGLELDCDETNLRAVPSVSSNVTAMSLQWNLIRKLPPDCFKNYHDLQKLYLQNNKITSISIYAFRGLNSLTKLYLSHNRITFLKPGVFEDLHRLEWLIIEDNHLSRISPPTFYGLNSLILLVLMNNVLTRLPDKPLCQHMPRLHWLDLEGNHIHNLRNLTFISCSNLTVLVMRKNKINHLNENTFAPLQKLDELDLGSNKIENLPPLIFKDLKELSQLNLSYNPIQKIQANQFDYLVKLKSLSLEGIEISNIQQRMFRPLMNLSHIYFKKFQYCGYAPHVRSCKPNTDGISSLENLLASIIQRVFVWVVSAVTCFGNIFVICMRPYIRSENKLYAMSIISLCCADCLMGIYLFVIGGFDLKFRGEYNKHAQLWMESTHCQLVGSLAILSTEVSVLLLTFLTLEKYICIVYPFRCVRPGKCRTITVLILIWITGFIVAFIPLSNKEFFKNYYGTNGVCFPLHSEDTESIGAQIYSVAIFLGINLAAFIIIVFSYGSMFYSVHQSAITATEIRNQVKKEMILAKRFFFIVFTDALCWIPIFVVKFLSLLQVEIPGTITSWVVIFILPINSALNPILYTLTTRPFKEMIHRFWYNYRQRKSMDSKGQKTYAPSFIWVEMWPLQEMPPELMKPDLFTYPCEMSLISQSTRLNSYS

| Structure (SMILES) | Potency |
| --- | --- |
| COc1cc(OC)cc(C(=O)Nc2c(C(=O)Nc3ccc(F)cc3)oc3ccccc23)c1 | inactive |
| CC(C)(C)C1CCc2c(sc(NC(=O)c3ccccc3F)c2C(=O)N2CCCCC2)C1 (stereo not drawn) | inactive |
| O=C(CN1CCN(Cc2ccc(Cl)cc2)C1=O)NCc1ccc(F)cc1 | inactive |
| Cc1cc(OCC(=O)NCC2(N(C)C)CCCCC2)cc(C)c1Cl | inactive |
| CCC(C)Nc1oc(-c2ccc(COc3ccc(Cl)cc3)o2)nc1C#N (stereo not drawn) | inactive |
| COc1cccc(-c2nc(CS(=O)(=O)CC(=O)N3CCN(c4cc(C)ccc4C)CC3)c(C)o2)c1 | inactive |
| Cc1ccccc1CSc1nc(-c2ccccc2)nc2c1Cc1c(CO)cnc(C)c1O2 | inactive |
| CCc1ccc(NC(=O)CN2CCSc3ccc(S(=O)(=O)N4CCCC4)cc32)cc1 | inactive |
| CCOC(=O)c1sc(=NC(=O)/C=C/c2cccs2)n(C)c1C | inactive |
| Cc1cccc(N2CCN(C(=O)CCn3c(=O)c4cccn4c4cccnc43)CC2C)c1 (stereo not drawn) | inactive |
| COc1ccccc1CNC(=O)C(=O)NCC(c1ccco1)S(=O)(=O)c1ccc(F)cc1 (stereo not drawn) | inactive |
| Cc1ccc(S(=O)(=O)N(Cc2nc(-c3ccc(Cl)cc3)no2)C2CCCCC2)cc1 | inactive |
| CCCCC(=O)Nc1nnc(S(=O)(=O)N(C)Cc2ccco2)s1 | inactive |
| O=C(CN1C(=O)COc2ccc(S(=O)(=O)N3CCCCCC3)cc21)N1CCN(c2cccc(C(F)(F)F)c2)CC1 | inactive |
| CCC(=O)Nc1ccccc1-c1nc2ccccc2n(CC(=O)Nc2ccc(C)c(C)c2)c1=O | inactive |
| CCN(CC)S(=O)(=O)c1ccc(C(=O)N=c2sc3cccc(OC)c3n2C)cc1 | inactive |
| O=C(CSc1nccn1-c1ccc(F)cc1)Nc1cccc2ccccc12 | inactive |
| COc1ccc(S(=O)(=O)NCC(c2ccc(N(C)C)cc2)N2CCCC2)cc1 (stereo not drawn) | inactive |
| O=C1CN(C(=O)Nc2ccccc2C(F)(F)F)C(c2ccccc2)c2c(sc3c2CCCC3)N1 (stereo not drawn) | inactive |
| COc1ccc(C2=NC3(CCCCC3)N(CC(=O)Nc3ccc(C(C)C)cc3)C2=O)cc1 | inactive |
| Cc1ccc(Nc2c(-c3ccc(Cl)cc3)nc3sccn23)c(C)c1 | inactive |

| Structure (SMILES) | Potency |
| --- | --- |
| O=C(Nc1ccccc1Br)c1cc(CN2CCCC2)on1 | inactive |
| CC(C)c1ccc(NC(=O)c2ccc(Cn3nc(N4CCN(c5ccccc5)CC4)ccc3=O)o2)cc1 | inactive |
| Cc1nnc(SCc2cccc(Cl)c2)n(N)c1=O | inactive |
| Cc1ccc(C)n1-c1nnc(N2CCC(C(=O)NCc3ccccc3Cl)CC2)s1 | inactive |
| COc1ccc(NC(=O)CCc2nnc3n(CC(C)C)c(=O)c4ccccc4n23)cc1OC | inactive |
| CCCC(=O)Nc1ncnc2c1ncn2[C@@H]1O[C@@H]2OP(=O)(O)OC[C@H]2[C@H]1OC(=O)CCC | 0.631 µM (active) |
| CCCN(CCC)CCNC(=O)c1ccc2c(c1)NC(=O)C(CS(=O)(=O)Cc1cccc(Br)c1)N2 (stereo not drawn) | inactive |
| COc1cccc(Cn2c(CNS(=O)(=O)c3ccc(Cl)s3)nc3cccnc32)c1 | inactive |
| CC1Cc2cc(S(=O)(=O)CCC(=O)Nc3ccc(F)c(Cl)c3)ccc2N1C(=O)C1CC1 (stereo not drawn) | inactive |
| CC1(C)Cc2nc3sc4c(SCC(=O)NC(c5ccccc5)c5ccccc5)ncnc4c3cc2CO1 | 3.16 µM (active) |
| Cc1c(C)n(Cc2ccc(Cl)cc2)c2ccc(C(=O)NCCc3ccc(S(N)(=O)=O)cc3)cc12 | inactive |
| FC(F)(F)c1cc(Nc2nc3ccccc3c3nncn23)ccc1Cl | inactive |
| COc1cccc(C(=O)Nc2nnc(S(=O)(=O)N(C)c3ccccc3)s2)c1 | inactive |
| CCOC(=O)c1sc(=NC(=O)c2ccc(Br)cc2)n(C)c1C | 17.8 µM (active) |
| CC(=O)N1CCCc2ccc(NS(=O)(=O)c3ccc(F)cc3F)cc21 | inactive |
| COc1ccc2c(c1)Cc1sc(NC(=O)c3ccccc3Br)nc1-2 | inactive |
| CCCCn1c(SCC(=O)N2CCOCC2)nc2c1c(=O)n(C)c(=O)n2C | 15.8 µM (active) |
| O=C(COc1ccc2c3c(c(=O)oc2c1)CCCC3)NCC(O)c1ccccc1 (stereo not drawn) | inactive |
| CCN(CC)c1ccc(C2C(C(N)=O)=C(C)Nc3nc(SCc4ccccc4)nn32)cc1 (stereo not drawn) | inactive |
| Cc1ccc(NC(=O)CCCn2c(=O)c3cccn3c3ccccc32)cc1Cl | inactive |
| CC1CCN(C(=O)Cn2c(=O)n(-c3ccc(Cl)cc3)c(=O)c3c4c(sc32)CCC4)CC1 | inactive |

| Structure (SMILES) | Potency |
| --- | --- |
| COc1ccccc1/C=C/c1nc(C#N)c(NC(C)c2ccccc2)o1 (stereo not drawn) | inactive |
| CCCC(=O)N1CCN(c2nc3c(OC)ccc(C)c3s2)CC1 | inactive |
| COc1ccccc1CCNC(=O)CSc1nnc2ccc(-c3cccnc3)nn12 | inactive |
| COCCNC(=O)c1cc(-c2cccc(Cl)c2)on1 | inactive |
| CCOc1ccc(C2C(=O)N(C3CCCCC3)CC(=O)N2CCC2=CCCCC2)cc1OC (stereo not drawn) | inactive |
| Cc1nn2c(=O)cc(COC(=O)c3cccc(NC(=O)COc4ccccc4Cl)c3)nc2s1 | inactive |
| C#CC(C)(C)NC(=O)CSc1nc2c(c(=O)n(C)c(=O)n2C)n1CCCC | inactive |
| CC(=O)c1ccc(NC(=O)CCc2nc(-c3ccc(C)cc3)no2)cc1 | inactive |
| Cc1nn(C(=O)c2c(F)cccc2F)c(C)c1S(=O)(=O)N1CCOCC1 | inactive |
| N#Cc1nc(/C=C/c2ccc(F)cc2)oc1NC1CCCCC1 | inactive |
| Cc1ccc(Cl)cc1N1CCN(S(=O)(=O)c2cc3[nH]c(=O)c(=O)[nH]c3cc2C)CC1 | inactive |
| CCOc1ccccc1C(=O)Nc1ccc2c(c1)N(C)C(=O)c1ccccc1S2 | inactive |
| Cc1cc2c(cc3c(SCc4nc(-c5ccccc5)oc4C)nnc(C)n32)o1 | inactive |
| CCOc1ccc(S(=O)(=O)N(CC(=O)NCCSCc2ccc(C)cc2)c2ccccc2)cc1 | inactive |
| Fc1ccc(Nc2nc(SCc3ccccc3Cl)nc3ccccc23)cc1 | inactive |
| COc1ccc(C(=O)COC(=O)Cn2cnc3c2c(=O)n(C)c(=O)n3C)c(OC)c1 | 15.8 µM (active) |
| CCCS(=O)(=O)c1c(Nc2ccccc2C)sc(C(=O)c2ccccc2)c1N | inactive |
| O=C(COc1ccc(Cl)cc1)Nc1ccccc1OCc1cc(=O)n2ccccc2n1 | inactive |
| CC(=O)Nc1cccc(NC(=O)CSc2nccn2Cc2ccc3c(c2)OCO3)c1 | inactive |
| O=C(Oc1ccccc1)Oc1ccc2c(c1)oc(=O)c1ccccc12 | 7.94 µM (active) |
| CCCn1c(=N)n(CC(O)COc2ccccc2OC)c2ccccc21 (stereo not drawn) | inactive |

— PubChem BioAssay AID2676 (National Center for Advancing Translational Sciences (NCATS), 2010)
